The values below come from PubChem BioAssay AID1906 (The Scripps Research Institute Molecular Screening Center, 2009).

Each structure is given as a SMILES string. In all, about 300,000 compounds went through this assay and about 1,500 (0.5%) were called active. For the sample, actives were picked, then their nearest neighbours and some compounds at random. A number with no mark means an inactive call.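 Rule for the calls: active = inhibition above the mean of all tested compounds plus 3 SD, set per screening campaign (cut at about 17% in these data); inactive = the rest.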

This experiment deals with cathepsin L1 (Fasciola hepatica). The experiment in a line: CTSL1 protease inhibition, fluke enzyme – biochemical, QFRET, fluorogenic peptide substrate, counter-screen for PFM18AAP inhibitor project, primary screen (AID 1906).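 Note: 0% = plate median of test compound wells and 100% = 1 µM Z-Phe-Ala-diazomethylketone.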 The conditions noted are these: recombinant F. hepatica cathepsin L1, Z-Leu-Arg-MCA fluorescence; at 5.96 µM; hits give high values. In general terms: A counterscreen serves to expose hits that act by an unwanted route or on another target.
Usually inhibition stands for the relative decrease from the control value, in per cent. Turning to `Cc1cc(C)nc(N(C#N)CC(=O)Nc2ccccc2)n1`, the inhibition was 1.63%.
To `CC(C)C[C@H](NC(=O)[C@@H]1O[C@H]1C(=O)O)C(=O)NCCCCN=C(N)N` belongs 112% (active).
Take `COc1ccc(Cl)cc1C(=O)NCC#N`: the inhibition was 21% (active).
Take `Cc1ccc(-c2nnc(C)c(N3CC(C)OC(C)C3)n2)cc1` (stereo unspecified): the inhibition was 1.07%.
Take `COc1ccc(S(=O)(=O)N2CCOC2CNC(=O)C(=O)NCc2ccncc2)cc1C` (stereo unspecified): the inhibition is -2.32%.
Turning to `CC(=O)N1CCc2c(sc(NC(=O)CCS(=O)(=O)c3ccc(C)cc3)c2C(N)=O)C1`, the inhibition is -1.1%.
For the molecule `Cc1cccc(NC(=O)CCN2CC(C)CC(C)C2)c1` (stereo unspecified), the inhibition is -3.49%.
Then `Cc1cc(NC(=O)CCC(=O)N(c2ccccc2)C(C(=O)NC2CCCC2)c2ccncc2)no1` (stereo unspecified), with -1.79%; and `CC(N)C12CC3CC(CC(O)(C3)C1)C2` (stereo unspecified), with -3.06%; and `CC(=O)N(C1=C(Cl)C(=O)c2ccccc2C1=O)c1ccc(C(=O)O)cc1`, with 41.1% (active).
To `COc1ccc(CNC(=O)CCN2C(=O)c3ccccc3C2=O)cc1` belongs -1.89%.
With `O=C(Cc1ccccc1Cl)N1CCOCC1`, the inhibition is -0.12%.
Consider `Cc1cc(C)c(C#N)c(SCc2ccccc2C(=O)O)n1`, for which the inhibition was -2.52%.
To `COCCn1c(N)c(N(Cc2ccccc2)C(=O)C2CCCCC2)c(=O)[nH]c1=O` belongs 3.45%; to `CCOc1cc(/C=C/c2nc3ccccc3c(=O)[nH]2)cc(Br)c1OC`, 4.32%; to `CC(=O)N(CCCN(C)C)c1nc2ccc(C)cc2s1`, 2.99%.
To `Cc1ccc(C(C)C)c(OCCSc2nc3ccccc3n2CC(=O)O)c1` belongs 2.31%.
`Cc1cc(C)cc(NC(=O)COc2coc(CN3CCN(c4ccccc4)CC3)cc2=O)c1`: the inhibition is -0.61%.
As for `NC(=O)c1ccsc1NC(=O)COC(=O)Cc1n[nH]c(=O)c2ccccc12`, the inhibition was 2.85%.
Turning to `CC1CC(C)CN(CCC(=O)Nc2ccc3c(c2)CCC3)C1` (stereo unspecified), the inhibition was 40.7% (active).
In the case of `O=C1C(Cl)=C(N2CCOCC2)C(=O)N1c1ccccc1`, the inhibition is 42.9% (active).
To `Cc1nn(CC(=O)NC2CCCCC2)c(=O)c2cccn12` belongs -0.36%; to `CCOc1ccc(CN2CCN(Cc3ccc(C)o3)CC2CCO)cc1` (stereo unspecified), -3.26%.
Then `CCOc1cc(N2CCOCC2)c(OCC)cc1NC(=O)COc1cccc2cccnc12`, with -0.24%.
Take `CS(=O)(=O)n1nc(-c2ccccc2)nc1NCc1ccco1`: the inhibition was 0.56%.
For `O=C(c1ccc(F)cc1)N1CCCC(C(=O)N2CCCCC2)C1` (stereo unspecified), the inhibition is -2.4%.
Then `COc1ccc(C(C(=O)NC2CCCCC2)N(C(=O)c2snc(C(N)=O)c2N)c2ccccc2OC)cc1` (stereo unspecified), with -2.13%.
With `O=C(Nc1nnc(CCc2ccccc2)s1)C1CCCO1` (stereo unspecified), the inhibition is 18% (active).
Then `Cc1ccc(N(NC(=O)C(C)(C)O)C(=O)c2ccccc2)cc1C`, with 1.52%; and `Cc1cnc(C(=O)Oc2cccc(Cl)c2Cl)cn1`, with -0.8%.
Then `COc1ccc(CCNS(=O)(=O)c2cn(C)nc2C)cc1`, with -5.7%; and `O=c1c([N+](=O)[O-])cccn1Cc1ccc(F)cc1Cl`, with -4.32%; and `CCOC(=O)c1cc(NC(=O)c2cccnc2)ccn1`, with -0.7%.
For the molecule `Cc1ccc(C(=O)N2CCN(C(=O)N3CCOCC3)CC2)cc1`, the inhibition was 1.67%.
Then `Cn1cccc1/C=C1\SC(=S)N(NC(=O)c2ccc(Cl)cc2)C1=O`, with 1.38%; and `O=C(NNc1ccccn1)c1ccc(Cl)nc1`, with 1.75%; and `COc1cc(C2C(N3C(=O)c4ccccc4C3=O)C(=O)N2c2ccc(C)c(C)c2)cc(OC)c1OC` (stereo unspecified), with 3.07%.
To `O=C(Nc1cccnc1Oc1ncnc2cc(Cl)ccc12)c1ccc(F)cc1` belongs 19.2% (active).
To `COc1ccccc1Oc1ccc(N/C=C2/CCCC2=O)cc1` belongs 6.01%.
On to `Cc1oc2c(c1C(=O)N1CCOCC1)C(=O)c1ccccc1C2=O`, for which the inhibition is 18.4% (active).
Regarding `Cc1ccc(NC(=O)CSc2nnc(COc3ccccc3C)o2)cc1`, the inhibition was 2.58%.
Then `COc1cc(OC)nc(NC(=O)CCl)n1`, with 19.4% (active); and `COc1cccc(N(C(=O)C2COc3ccccc3O2)C(C(=O)NC2CCCCC2)c2ccc(O)cc2)c1` (stereo unspecified), with 4.68%.
For the molecule `O=C(COc1ccc(S(=O)(=O)N2CCCCC2)cc1)NCc1ccccn1`, the inhibition was -1.94%.
Turning to `O=C(c1ccccc1)N1CCC(CC2CC(c3ccc(Cl)cc3)=NO2)(C(=O)NCC2CCCCC2)CC1` (stereo unspecified), the inhibition is -0.13%.
With `COc1ccccc1C(=O)NC(CCSC)C(=O)NNC(=O)c1ccccc1C` (stereo unspecified), the inhibition was 7.41%.
With `Cc1ccc(/C=C/C(=O)Nc2ccc([N+](=O)[O-])c(NC(=O)/C=C/c3ccc(C)o3)c2)o1`, the inhibition was 7.56%.
Then `COc1ccc(C2=NS(=O)(=O)N(C)C(C(=O)NC(C)c3ccccc3)=C2)cc1` (stereo unspecified), with 11.2%; and `Cc1cccc(NC(=O)c2cc(S(=O)(=O)N3CCC4(CC3)OCCO4)ccc2F)c1`, with -2.65%; and `COc1ccc(Cl)cc1NC(=O)CCN1CCOCC1`, with -1.4%.
Regarding `CC1(C)CC(=O)C/C(=N\NC(=O)c2cccs2)C1`, the inhibition was -1.64%.
To `CCOC(=O)C1=C(c2ccc(OC)cc2)C(=O)c2ccccc2C1=O` belongs 28.8% (active).
To `COC(=O)c1ccccc1Oc1c(F)c(F)nc(N2CCOCC2)c1F` belongs 0.49%.
Then `COc1cccc(NC(=O)CN(C)CC(=O)Nc2ccc3c(c2)CCC3)c1`, with 0.04%; and `COc1cc(C(=O)N2CCN(C3CCC(C)CC3)CC2)cc(OC)c1OC` (stereo unspecified), with 1.26%.
Consider `COc1ccccc1CNC(=O)[C@@H]1CCCN1C(=O)[C@@H]1Cc2ccccc2CN1C(=O)OC(C)(C)C`, for which the inhibition was 7.62%.
Then `Cc1ccc(S(=O)(=O)CC(=O)Nc2sc(C)c(C)c2C(N)=O)cc1`, with 17.8% (active).
Regarding `CCc1ccccc1NC(=O)CSc1nnc([C@@H](NC(=O)OC(C)(C)C)C(C)CC)o1` (stereo partly specified), the inhibition is 36.5% (active).
Take `CCC(=O)Nc1nc(OC)cc(OC)n1`: the inhibition is 3.53%.
Then `CCSc1nsc(NC(=O)Nc2ccccc2OC)n1`, with -2.36%; and `O=C(/C=C/c1ccc([N+](=O)[O-])o1)NNC(=O)c1ccc(F)cc1`, with 17.7% (active).
To `C/C(=N\NC(=O)c1cccnc1)c1ccc(-c2ccccc2)cc1` belongs 2.6%; to `COc1ccc(Cl)cc1NC(=O)c1cccc(N2C(=O)C3CC=CCC3C2=O)c1` (stereo unspecified), 0.1%; to `COc1ccc(NC(=O)COC(=O)CNC(=O)C2CCCCC2)cc1`, 32.3% (active).
Turning to `C[C@@H](O)c1nc2ccccc2n1N`, the inhibition is -3.93%.
Regarding `CC(C)(O)C(=O)NN(C(=O)c1ccccc1)c1cccc(Br)c1`, the inhibition was -2.56%.
`CCCC(=O)Nc1cc(OCC)c(NC(=O)NC2CCCCC2)cc1OCC`: the inhibition was -3.59%.
For `CCOC(=O)/C(=N\Nc1ccccc1Cl)N(C)C1CCS(=O)(=O)C1` (stereo unspecified), the inhibition was -2.25%.
For `Cc1ccc(-n2c(C)cc(/C=N\NC(=O)CC(=O)NC(C)C)c2C)cc1`, the inhibition was -0.88%.
Take `CCOc1cc(N2CCOCC2)c(OCC)cc1NC(=O)c1ccc(C)s1`: the inhibition was -0.83%.
`COC(=O)c1ccc(NC(=O)CSc2nnc(Cc3cccn3C)n2-c2ccc(F)cc2)cc1`: the inhibition is 6.5%.
Turning to `O=C1c2cccnc2C(=O)N1Cc1cccs1`, the inhibition was 0.86%.
On to `CCN(C(=O)CN1CCN(Cc2ccccc2)CC1)c1c(N)n(Cc2ccccc2)c(=O)[nH]c1=O`, for which the inhibition is -1.57%.
To `CCOC(=O)c1c(NC(=O)CCl)sc(C(=O)N(CC)CC)c1C` belongs 41.2% (active); to `NC(=O)COc1ccccc1C(=O)NC12CC3CC(CC(C3)C1)C2`, -1.07%.
Take `CC(=O)c1cccc(NC(=O)C2CCCN(S(=O)(=O)c3cccc4nonc34)C2)c1` (stereo unspecified): the inhibition is 4.35%.
For `O=C(Nc1cccc2c1CCCC2)c1ccc(F)cc1`, the inhibition is -0.12%.
Then `Cc1cc([N+](=O)[O-])c(NC2CCCCC2)c([N+](=O)[O-])c1`, with 5.19%; and `COc1cccc2sc(N(CCCN(C)C)C(=O)C(c3ccccc3)c3ccccc3)nc12`, with 1.13%.
`COCc1cc(C)nc(SCC(=O)Nc2cccc(C)c2)c1C#N`: the inhibition was -0.64%.
As for `Cc1ccccc1OCC(=O)Nc1nnc(S(=O)(=O)N2CCCC2)s1`, the inhibition is 3.28%.
Regarding `c1csc(CN2CCN(Cc3cccs3)C2c2cccs2)c1`, the inhibition is 17% (active).
Consider `CCc1c(C)nc(SCC(=O)NC2CCCC2)[nH]c1=O`, for which the inhibition was 0.66%.
To `Cc1ccc2sc(N(CCN(C)C)C(=O)/C=C/c3cccs3)nc2c1C` belongs 0.9%; to `CC1(C)NC(=O)N(CCCCSc2ccc(Cl)cc2)C1=O`, 3.34%.
Take `Cc1cc(C)c(C#N)c(SCC(=O)Nc2ccccc2)n1`: the inhibition was 39.5% (active).
To `CCN(CC)CCNS(=O)(=O)c1ccc(/C=C/C(=O)O)cc1` belongs 8.82%; to `O=C(NCc1cccc(Cl)c1)C1CCN(c2nnc(N3CCCC3=O)s2)CC1`, -5.47%.
Then `CCC(C)N1CC(=O)N2Cc3[nH]c4ccccc4c3C[C@H]2C1=O` (stereo partly specified), with 5.23%; and `CC(=O)c1cc(C#N)c(N2CC(C)OC(C)C2)nc1C` (stereo unspecified), with 20% (active); and `O=C(Nc1nnc(SCc2c(Cl)cccc2Cl)s1)C1CCCO1` (stereo unspecified), with 4.51%.
